Several values for one entry are separate records, joined by “and”; a condition that tells them apart may be missing. Equal values may be shown once. Hit rate of the full screen: of about 5,500 compounds, about 2,000 (36%) were called active. Roughly 18% stayed inconclusive and do not appear here. Cut-off read from the data, not from the text of the source: active = normalized growth mostly below about 0.91 (no sharp cut-off); inconclusive = no clear call, values can overlap the other calls; inactive = mostly above about 0.92. Some of the results follow.
Test: chemical genetic growth profiling, strain panel (AID 1159580);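 note: tested at 20 µM; growth read once vehicle control cultures reached saturation at 30 °C; 1 = growth at the plate median or of vehicle wells; lower values mean less growth of the strain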
Settings: S. cerevisiae deletion strains, growth OD

Measured: normalized growth

CNC(=O)O/N=C(\C)SC
inactive: locus YAL013W, strain DEP1, stronger effect = lower value 1 | locus YAL021C, strain ccr4, stronger effect = lower value 0.987 | locus YAL026C, strain drs2, stronger effect = lower value 1 | locus YAL030W, strain snc1, stronger effect = lower value 1.01 | locus YBL061C, strain skt5, stronger effect = lower value 1 | locus YBR009C, strain hhf1, stronger effect = lower value 1.01 | locus YBR021W, strain FUR4, stronger effect = lower value 1.03 | locus YBR023C, strain chs3, stronger effect = lower value 1 | locus YBR171W, strain sec66, stronger effect = lower value 1 | locus YBR229C, strain ROT2, stronger effect = lower value 1.01 | locus YBR231C, strain swc5, stronger effect = lower value 1 | locus YBR279W, strain paf1, stronger effect = lower value 0.999 | locus YCL011C, strain gbp2, stronger effect = lower value 1.01 | locus YCL016C, strain dcc1, stronger effect = lower value 0.998 | locus YCL029C, strain bik1, stronger effect = lower value 0.983 | locus YCL061C, strain MRC1, stronger effect = lower value 1 | locus YCL069W, strain vba3, stronger effect = lower value 1 | locus YCR088W, strain abp1, stronger effect = lower value 1 | locus YDL005C, strain med2, stronger effect = lower value 1 | locus YDL035C, strain GPR1, stronger effect = lower value 1.02 | locus YDL040C, strain nat1, stronger effect = lower value 0.999 | locus YDL074C, strain BRE1, stronger effect = lower value 1.07 | locus YDL101C, strain DUN1, stronger effect = lower value 1.02 | locus YDL134C, strain PPH21, stronger effect = lower value 1.01 | locus YDL185W, strain tfp1, stronger effect = lower value 0.988 | locus YDL192W, strain arf1, stronger effect = lower value 0.981 | locus YDR001C, strain nth1, stronger effect = lower value 1 | locus YDR069C, strain doa4, stronger effect = lower value 1 | locus YDR101C, strain arx1, stronger effect = lower value 0.983 | locus YDR137W, strain rgp1, stronger effect = lower value 1.01 | locus YDR150W, strain NUM1, stronger effect = lower value 1.01 | locus YDR159W, strain sac3, stronger effect = lower value 1 | locus YDR162C, strain NBP2, stronger effect = lower value 0.987 | locus YDR195W, strain ref2 0.971 | locus YDR297W, strain sur2, stronger effect = lower value 1.02 | locus YDR318W, strain mcm21, stronger effect = lower value 0.994 | locus YDR334W, strain swr1, stronger effect = lower value 0.999 | locus YDR335W, strain msn5, stronger effect = lower value 0.997 | locus YDR388W, stronger effect = lower value 0.984 | locus YDR392W, strain spt3, stronger effect = lower value 1 | locus YDR502C, strain sam2, stronger effect = lower value 0.993 | locus YEL003W, strain gim4, stronger effect = lower value 1 | locus YEL037C, strain rad23, stronger effect = lower value 1 | locus YEL061C, strain CIN8 (second series), stronger effect = lower value 1 | locus YEL061C, strain CIN8, stronger effect = lower value 1.01 | locus YER015W, strain faa2, stronger effect = lower value 0.982 | locus YER016W, strain bim1, stronger effect = lower value 1 | locus YER110C, stronger effect = lower value 0.977 | locus YER111C, strain swi4, stronger effect = lower value 0.996 | locus YER155C, strain BEM2 (second series), stronger effect = lower value 1.01 | locus YER155C, strain BEM2, stronger effect = lower value 1.01 | locus YER167W, strain BCK2, stronger effect = lower value 0.993 | locus YFR010W, strain ubp6, stronger effect = lower value 0.997 | locus YGL078C, strain dbp3, stronger effect = lower value 0.98 | locus YGL086W, strain mad1, stronger effect = lower value 0.984 | locus YGL167C, strain pmr1, stronger effect = lower value 0.996 | locus YGL173C, strain kem1, stronger effect = lower value 0.991 | locus YGL227W, strain vid30, stronger effect = lower value 1.01 | locus YGL240W, strain doc1, stronger effect = lower value 0.987 | locus YGL248W, strain PDE1, stronger effect = lower value 1.04 | locus YGL253W, strain hxk2, stronger effect = lower value 0.998 | locus YGR078C, strain PAC10, stronger effect = lower value 1 | locus YGR135W, strain pre9, stronger effect = lower value 0.998 | locus YGR229C, strain SMI1, stronger effect = lower value 1.03 | locus YGR252W, strain gcn5, stronger effect = lower value 0.986 | locus YHR013C, strain ard1, stronger effect = lower value 0.998 | locus YHR027C, strain rpn1, stronger effect = lower value 0.989 | locus YHR030C, strain SLT2, stronger effect = lower value 0.988 and 1.07 | locus YHR079C, strain IRE1 (second series), stronger effect = lower value 0.993 | locus YHR079C, strain IRE1, stronger effect = lower value 1.05 | locus YHR094C, strain hxt1, stronger effect = lower value 0.983 | locus YHR129C, strain ARP1, stronger effect = lower value 1.01 | locus YHR142W, strain chs7, stronger effect = lower value 1.01 | locus YHR200W, strain rpn10, stronger effect = lower value 0.99 | locus YIL066C, strain RNR3, stronger effect = lower value 1.03 | locus YIL073C, strain SPO22, stronger effect = lower value 0.995 | locus YIL125W, strain kgd1, stronger effect = lower value 0.986 | locus YIR030C, strain dcg1, stronger effect = lower value 0.98 | locus YJL092W, strain hpr5, stronger effect = lower value 0.996 | locus YJL095W, strain BCK1 (second series), stronger effect = lower value 0.996 | locus YJL095W, strain BCK1, stronger effect = lower value 1.01 and 1.04 | locus YJL115W, strain asf1, stronger effect = lower value 1 | locus YJL129C, strain trk1, stronger effect = lower value 1.01 | locus YJL134W, strain LCB3, stronger effect = lower value 1.02 | locus YJL154C, strain vps35, stronger effect = lower value 0.999 | locus YJL164C, strain tpk1, stronger effect = lower value 1 | locus YJL166W, strain qcr8, stronger effect = lower value 1 | locus YJL168C, strain set2, stronger effect = lower value 0.989 | locus YJL187C, strain SWE1 (second series), stronger effect = lower value 1.01 | locus YJL187C, strain SWE1, stronger effect = lower value 1.02 | locus YJR043C, strain POL32, stronger effect = lower value 1.01 | locus YJR066W, strain TOR1, stronger effect = lower value 0.988
